Drawing on PubChem BioAssay, this text covers composite z-score and z-score for 4 compounds.

A short description of experiment [1]: binders of probe aFSTL3 on microarray, primary screen, stem cell growth factor project, biochemical, small-molecule microarray, fluorescence 635/667 (AID 1064).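 Note: measures binding of the biotinylated anti-FSTL3 antibody to printed compounds.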 Conditions: higher = more signal.
Experiment [2] is described as follows: binders from COS7 lysate, DM2A8 probe, primary screen, torsin A project, cell lysate, small-molecule microarray, fluorescence 635/667 (AID 1065). Particulars: higher = more signal, COS7 lysate expressing mutant human TOR1A.
Experiment [3] is described as follows: binders of probe aFGF2 on microarray, primary screen, stem cell growth factor project, biochemical, small-molecule microarray, fluorescence 635/667 (AID 1067).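 Note: measures binding of biotinylated aFGF2 protein to printed compounds on slides; z-score merges feature fluorescence and signal-to-noise across triplicate slides.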 Particulars: higher = more signal.
Experiment [4] is described as follows: binders of probe aFGF10 on microarray, primary screen, stem cell growth factor project, biochemical, small-molecule microarray, fluorescence 635/667 (AID 1071).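 Note: score merges 667 nm spot intensity and signal to noise from triplicate slides.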 Conditions: higher = more signal.
Experiment [5] deals with Neurogenic locus notch homolog protein 2 (Homo sapiens) (UniProt Q04721). Briefly: Notch2 binders on small-molecule microarrays, primary screen, biochemical, small-molecule microarray, 635 nm fluorescence, stem cell growth factors (AID 1073). Particulars: Notch2 binding, higher = more signal.
The target in experiment [6] is Pro-neuregulin-1, membrane-bound isoform (Homo sapiens) (UniProt Q02297). Briefly: NRG1 binders on small-molecule microarrays, primary screen, psychiatric disease protein project, biochemical, small-molecule microarray, fluorescence 635/667 (AID 1075).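 Note: score combines 667 nm spot fluorescence with signal to noise.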 Particulars: NRG1 binding, 635 nm fluorescence, higher = more signal.
Experiment [7] relates to Neuregulin-1 EGF-like domain. Description: binders of neuregulin-1 EGF-like domain, primary screen, biochemical, small-molecule microarray, 635 nm fluorescence (AID 1081).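 Note: binding of the protein to compounds printed on small-molecule microarray slides.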 Conditions: small-molecule microarray binding, higher = more signal.
Experiment [8] is described as follows: FRG1 promoter luciferase signal modulators, primary screen, FRG1 inhibition for FSHD, cell-based, C2C12 myotubes, firefly/Renilla luciferase, luminescence (AID 1084). Conditions: higher = more signal, called active from +8 up or from −8 down.
The nature of experiment [9]: binders of probe aFST on microarray, primary screen, stem cell growth factor project, biochemical, small-molecule microarray, fluorescence 635/667 (AID 1086).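 Note: score merges 667 nm fluorescence with signal-to-noise of each printed compound spot.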 Particulars: higher = more signal.
Experiment [10] in a line: binders of probe aHhip on microarray, primary screen, stem cell growth factor project, biochemical, small-molecule microarray, fluorescence 635/667 (AID 1087).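 Note: score merges spot fluorescence at 667nm with spot signal to noise ratio.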 Particulars: higher = more signal.
For experiment [11], the system named is PRMT1 (protein arginine N-methyltransferase 1). Briefly: PRMT1 binders on small-molecule microarrays, primary screen, biochemical, small-molecule microarray, 635 nm fluorescence (AID 1088).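 Note: binding of Prmt1 protein to compounds spotted on small-molecule microarray slides.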 Conditions: small-molecule microarray binding, higher = more signal.
Experiment [12] in a line: yeast growth modulation, basal conditions, primary screen, YJM789 clinical isolate, OD600, 24 h (AID 1089).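 Note: growth of clinical yeast isolate S. cerevisiae YJM 789 seeded 1000 cells per well; test concentration not given here.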 Conditions: S. cerevisiae YJM789 growth, higher = more signal, called active from +8 up or from −8 down.
Experiment [13] is described as follows: fission yeast growth modulation, primary screen, strain 972, OD600, 24 h, no modulator (AID 1090).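 Note: basal condition with compound alone and no growth modifier present; test concentration not given here.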 Conditions: S. pombe 972 growth, higher = more signal, called active from +8 up or from −8 down.
Experiment [14] in a line: S. cerevisiae growth modulation with rapamycin, primary screen, strain BY4716, OD600, 96 h (AID 1091). Note: test concentration not given here. Particulars: higher = more signal, called active from +8 up or from −8 down.
For experiment [15], the target named is Torsin-1A-interacting protein 2 (Homo sapiens) (UniProt Q8NFQ8). Description: LULL1 binders on small-molecule microarray, primary screen, cell lysate, human LULL1 lysate, 635/667 nm fluorescence (AID 1092).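 Note: score merges per-feature 667 nm fluorescence with signal-to-noise.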 Particulars: hLULL1 lysate binding, 635 nm fluorescence, higher = more signal.
Experiment [16] in a line: E. coli growth modulation, two-sided OD650, primary screen, E. coli filamentation project, strain DRC41, 24 h (AID 1093).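 Note: MC1000 strain lacking acrAB efflux and sulA so SOS filamentation is blocked; test concentration not given here.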 Particulars: OD650, 24 h, higher = more signal, called active from +8 up or from −8 down.
A short description of experiment [17]: small-molecule microarray binders of probe aLefty2, primary screen, biochemical, biotinylated probe, 635/667 nm fluorescence (AID 1094).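 Note: score merges spot fluorescence near 667 nm with spot signal-to-noise ratio.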 Conditions: higher = more signal.
Experiment [18] has as its system Noggin (protein binding on small-molecule microarray). Briefly: Noggin binders on small-molecule microarray, primary screen, biochemical, 635/667 nm fluorescence (AID 1095).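 Note: score merges 667 nm feature fluorescence with signal to noise over triplicate slides.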 Conditions: 635 nm fluorescence, higher = more signal.
The target in experiment [19] is Neurogenic locus notch homolog protein 3 (Homo sapiens) (UniProt Q9UM47). Briefly: NOTCH3 binders on small-molecule microarray, primary screen, biochemical, 635/667 nm fluorescence (AID 1096). Conditions: NOTCH3 binding, 635 nm fluorescence, higher = more signal.
A short description of experiment [20]: small-molecule microarray binders of probe aEGFR, primary screen, biochemical, biotinylated probe, 635/667 nm fluorescence (AID 1097).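 Note: probe is a biotinylated anti-EGFR antibody binding compounds printed on slides; score combines fluorescence near 667 nm and signal to noise of each spot.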 Particulars: higher = more signal.

“And” between values parts separate entries of the source, which are not always exact repeats. Equal values may be shown once. The source made the active and inactive calls.

Sequence of Neurogenic locus notch homolog protein 2 (Homo sapiens) (Q04721 whole entry, looked up, canonical isoform): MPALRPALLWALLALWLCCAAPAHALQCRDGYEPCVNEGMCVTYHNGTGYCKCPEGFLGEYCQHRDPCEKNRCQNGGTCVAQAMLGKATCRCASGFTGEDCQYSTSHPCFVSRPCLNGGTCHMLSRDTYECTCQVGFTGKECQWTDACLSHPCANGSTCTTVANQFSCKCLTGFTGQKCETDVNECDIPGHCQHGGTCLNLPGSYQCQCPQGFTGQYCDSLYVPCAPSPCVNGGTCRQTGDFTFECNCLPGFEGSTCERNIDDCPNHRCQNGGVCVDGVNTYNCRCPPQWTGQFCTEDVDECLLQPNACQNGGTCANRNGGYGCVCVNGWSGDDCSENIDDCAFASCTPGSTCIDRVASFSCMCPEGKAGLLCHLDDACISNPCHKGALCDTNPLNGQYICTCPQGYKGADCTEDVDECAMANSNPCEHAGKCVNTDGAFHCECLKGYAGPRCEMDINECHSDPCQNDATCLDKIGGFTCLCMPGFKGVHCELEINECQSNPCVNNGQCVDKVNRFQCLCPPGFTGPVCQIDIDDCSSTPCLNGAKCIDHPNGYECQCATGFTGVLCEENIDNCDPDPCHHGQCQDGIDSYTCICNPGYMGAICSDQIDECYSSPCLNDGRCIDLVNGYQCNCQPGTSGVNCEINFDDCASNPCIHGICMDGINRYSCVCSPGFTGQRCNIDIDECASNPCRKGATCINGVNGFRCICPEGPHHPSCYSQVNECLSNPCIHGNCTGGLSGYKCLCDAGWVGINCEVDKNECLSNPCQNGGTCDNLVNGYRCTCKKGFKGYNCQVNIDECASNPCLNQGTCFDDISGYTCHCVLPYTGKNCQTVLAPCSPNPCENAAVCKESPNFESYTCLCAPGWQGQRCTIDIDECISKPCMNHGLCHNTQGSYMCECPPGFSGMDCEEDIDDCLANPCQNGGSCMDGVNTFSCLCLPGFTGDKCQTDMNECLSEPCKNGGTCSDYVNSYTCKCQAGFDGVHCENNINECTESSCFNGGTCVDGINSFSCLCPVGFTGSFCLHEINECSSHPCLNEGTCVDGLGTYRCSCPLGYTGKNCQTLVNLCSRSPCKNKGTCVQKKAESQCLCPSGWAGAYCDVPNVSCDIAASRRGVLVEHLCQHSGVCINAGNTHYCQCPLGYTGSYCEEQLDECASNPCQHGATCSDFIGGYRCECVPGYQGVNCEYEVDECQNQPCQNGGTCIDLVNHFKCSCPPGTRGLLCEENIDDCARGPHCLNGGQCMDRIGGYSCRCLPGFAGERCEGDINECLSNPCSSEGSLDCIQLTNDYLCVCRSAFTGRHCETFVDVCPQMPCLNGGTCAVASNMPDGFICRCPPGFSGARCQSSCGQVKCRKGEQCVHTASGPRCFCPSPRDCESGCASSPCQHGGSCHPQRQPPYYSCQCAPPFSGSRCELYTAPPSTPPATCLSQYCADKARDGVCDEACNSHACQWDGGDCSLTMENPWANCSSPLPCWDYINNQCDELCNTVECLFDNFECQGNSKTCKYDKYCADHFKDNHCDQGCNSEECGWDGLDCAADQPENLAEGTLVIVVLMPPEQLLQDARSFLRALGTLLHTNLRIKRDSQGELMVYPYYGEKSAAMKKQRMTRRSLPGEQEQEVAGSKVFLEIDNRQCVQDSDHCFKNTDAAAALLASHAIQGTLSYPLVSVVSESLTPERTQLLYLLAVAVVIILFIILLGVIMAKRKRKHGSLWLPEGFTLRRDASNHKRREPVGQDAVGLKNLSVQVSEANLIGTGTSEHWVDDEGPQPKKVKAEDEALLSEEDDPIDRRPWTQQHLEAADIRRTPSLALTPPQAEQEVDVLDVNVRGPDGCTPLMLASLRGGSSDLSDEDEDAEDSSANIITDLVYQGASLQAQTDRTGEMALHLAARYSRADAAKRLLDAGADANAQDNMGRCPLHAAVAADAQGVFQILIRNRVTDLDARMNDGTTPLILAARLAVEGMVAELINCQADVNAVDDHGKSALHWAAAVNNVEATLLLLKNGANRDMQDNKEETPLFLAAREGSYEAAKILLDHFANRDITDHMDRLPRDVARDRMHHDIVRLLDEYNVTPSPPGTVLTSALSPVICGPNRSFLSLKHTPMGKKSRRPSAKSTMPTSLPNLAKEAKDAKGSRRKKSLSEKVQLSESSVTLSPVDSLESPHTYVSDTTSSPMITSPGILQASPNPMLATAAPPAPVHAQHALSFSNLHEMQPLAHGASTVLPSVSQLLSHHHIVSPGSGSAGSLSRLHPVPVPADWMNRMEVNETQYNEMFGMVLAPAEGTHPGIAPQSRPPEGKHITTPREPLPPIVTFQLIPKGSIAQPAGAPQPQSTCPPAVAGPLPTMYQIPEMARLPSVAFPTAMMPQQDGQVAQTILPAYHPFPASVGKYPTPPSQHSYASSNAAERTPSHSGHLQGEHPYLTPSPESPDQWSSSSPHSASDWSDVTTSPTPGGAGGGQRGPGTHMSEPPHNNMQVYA
Sequence of Torsin-1A-interacting protein 2 (Homo sapiens) (Q8NFQ8 whole entry, looked up): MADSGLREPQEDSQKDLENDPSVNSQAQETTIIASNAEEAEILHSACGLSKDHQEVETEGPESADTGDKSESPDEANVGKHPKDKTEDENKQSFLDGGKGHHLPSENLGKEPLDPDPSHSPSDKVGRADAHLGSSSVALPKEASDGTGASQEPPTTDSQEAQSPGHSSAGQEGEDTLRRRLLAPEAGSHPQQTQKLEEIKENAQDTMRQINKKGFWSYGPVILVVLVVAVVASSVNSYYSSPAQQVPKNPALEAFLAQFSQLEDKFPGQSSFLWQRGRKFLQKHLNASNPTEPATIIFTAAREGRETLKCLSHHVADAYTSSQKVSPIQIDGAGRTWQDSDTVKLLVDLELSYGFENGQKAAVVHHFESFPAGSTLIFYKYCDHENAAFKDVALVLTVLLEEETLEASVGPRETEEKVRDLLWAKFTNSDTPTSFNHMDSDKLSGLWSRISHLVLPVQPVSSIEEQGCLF
Sequence of Pro-neuregulin-1, membrane-bound isoform (Homo sapiens) (Q02297 whole entry, looked up, the tested form may be a part, canonical isoform): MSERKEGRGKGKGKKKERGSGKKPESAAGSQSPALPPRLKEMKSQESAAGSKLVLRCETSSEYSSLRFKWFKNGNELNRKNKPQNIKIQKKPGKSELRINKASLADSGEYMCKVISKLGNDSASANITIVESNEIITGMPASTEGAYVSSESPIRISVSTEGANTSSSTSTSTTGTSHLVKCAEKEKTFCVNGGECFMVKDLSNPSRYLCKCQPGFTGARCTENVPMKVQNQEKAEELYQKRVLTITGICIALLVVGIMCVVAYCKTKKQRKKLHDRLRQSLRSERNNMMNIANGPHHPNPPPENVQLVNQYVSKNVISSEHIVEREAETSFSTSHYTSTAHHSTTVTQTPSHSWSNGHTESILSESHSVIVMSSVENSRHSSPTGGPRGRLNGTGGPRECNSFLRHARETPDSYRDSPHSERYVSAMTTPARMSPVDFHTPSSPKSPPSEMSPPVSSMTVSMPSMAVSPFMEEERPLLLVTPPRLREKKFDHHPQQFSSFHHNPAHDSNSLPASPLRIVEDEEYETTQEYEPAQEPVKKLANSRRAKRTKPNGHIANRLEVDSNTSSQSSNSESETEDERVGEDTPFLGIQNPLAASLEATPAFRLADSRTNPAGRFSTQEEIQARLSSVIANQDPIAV

As for `C=CCN(Cc1ccccc1)C(=O)C1N(c2c(Cl)cccc2CO)C(=O)C2C(C(=O)O)C3C=CC21O3` (stereo not given), the composite z-score was 1.77 and 1.95 in experiment [1]; -1.28 and -0.799 in [2]; -0.176 and -0.166 in experiment [3]; -1.74 and -0.702 in experiment [4]; -2.4 and -2.37 in experiment [5]; -1.18 and -0.797 in experiment [6]. The composite z-score in [7] was -0.822 and -0.464; in experiment [9] it was -0.877 and -0.563; in [10], -0.418 and -0.137; in experiment [11], -1.44 and -1.17; in experiment [15], -1.2 and -1.34; in experiment [17], -0.114 and 0.0686. Moreover, the composite z-score is -2.68 and -3.18 in experiment [18]; -2.25 and -1.57 in experiment [19]; -0.21 and -0.395 in experiment [20]. The z-score in [8] was -1.05 (inactive) and 1.16 (inactive); in [12], -3.28 (inactive) and 1.06 (inactive); in experiment [13] it was -0.875 (inactive) and -0.0197 (inactive); in experiment [14] it was -1.39 (inactive) and 0.236 (inactive); in experiment [16] it was 3.06 (inactive) and 1.29 (inactive).
For the compound `C=C[C@H](OC)[C@@H](O)c1ccc(OCCO)cc1`, the composite z-score is 1.29 and 1.32 in [1]; -0.768 and -0.833 in experiment [2]; -0.219 and -0.121 in experiment [3]; -1.19 and -0.295 in [4]; -1.86 and -1.69 in experiment [5]; -0.102 and -0.296 in experiment [6]. Besides, the composite z-score in experiment [7] was 0.604 and 0.0642; in [9], -1.29 and -0.821; in [10] it was -0.405 and -0.268; in experiment [11], -0.801 and -0.822; in [15], -0.517 and -0.64; in experiment [17], -0.242 and -0.0736. The composite z-score in experiment [18] was -2.2 and -1.82; in experiment [19], -1.56 and -0.724; in [20], -0.313 and -0.314. The z-score in experiment [8] was 0.298 (inactive) and 0.277 (inactive); in [12], -0.146 (inactive) and 0.665 (inactive); in experiment [13], 0.363 (inactive) and -0.412 (inactive); in experiment [14] it was 0.573 (inactive) and 0.329 (inactive); in experiment [16] it was -0.0467 (inactive) and 0.606 (inactive).
As to `CCN1C(=O)[C@H]2[C@H]3[C@H](O)[C@H](O)CC(=NOC[C@@H](O)COCc4ccco4)[C@@H]3CC[C@H]2C1=O`, the composite z-score was -0.841 and -0.446 in experiment [1]; 2.37 and 0.0438 in [2]; -0.235 and -0.132 in experiment [3]; -0.507 and 0.352 in experiment [4]; -0.413 and -0.498 in experiment [5]; -0.538 and -0.26 in [6]. The composite z-score in experiment [7] is 0.837 and 1.12; in experiment [9], -0.104 and -0.45; in experiment [10] it was -0.0645 and 0.154; in experiment [11], 1.4 and 0.727; in experiment [15], -1.03 and 0.493; in experiment [17] it was -0.266 and -0.44. For the same compound, the composite z-score in [18] was 0.445 and -0.121; in [19] it was -0.365 and -0.32; in experiment [20], 0.0747 and -0.0413. The z-score in experiment [8] is 0.235 (inactive) and 0.417 (inactive); in experiment [12], 0.686 (inactive) and 0.102 (inactive); in [13], 0.315 (inactive) and 0.174 (inactive); in [14], 1.29 (inactive) and 0.945 (inactive); in experiment [16], 0.0584 (inactive) and -1.13 (inactive).
On to `CCN1C(=O)[C@H]2[C@H]3[C@H](O)[C@H](O)CC(=NNC(=O)OCc4ccc(OC)cc4)[C@H]3CC[C@H]2C1=O`, for which the composite z-score in experiment [1] is 2.2; in experiment [2], 0.349; in experiment [3], -0.0775; in [4] it was 0.284; in experiment [5], -0.0863; in experiment [6] it was -0.116. Also, the composite z-score in experiment [7] is -0.222; in [9], 1.03; in experiment [10], -0.0482; in [11] it was 0.0536; in experiment [15], 0.677; in experiment [17], 0.656. For the same compound, the values for the composite z-score in experiment [18], in experiment [19] and in [20] were -0.283, -0.143 and 0.0004, respectively. Besides, the z-score in experiment [8] was -0.0988 (inactive); in [12], 0.523 (inactive); in [13], -0.312 (inactive); in [14], 0.41 (inactive); in [16] it was -0.17 (inactive).
